Screening results: PubChem BioAssay, National Center for Advancing Translational Sciences (NCATS)
Compounds with a hit are over-represented: about 12% of the library has one in this group of screens.
HP1b binding inh – blocks HP1-beta chromodomain binding to methylated histone tails | P83916 | AlphaScreen HP1-beta / biotin-H3K9me3 peptide binding | Potency, µM (series often up to 114 µM), actives largely listed as inhibitors | 390,000 tested, 0.56% active; further: nearly all actives have a fitted effect of over 70% in size
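Compound inhibition of the preformed complex between 50 nM HP1-beta and 50 nM biotinylated H3K9me3 peptide was read by AlphaScreen. Buffer was PBS pH 7.4 with 0.01% Tween-20. Incubations ran 30 min at room temperature, with 10 ug/mL donor/acceptor beads.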
G9a block – inhibitors of human histone lysine methyltransferase G9a. Potency, µM (titrated, usually from 102 µM), usual class: inhibitors. Q96KQ7. 350,000 tested, 8.8% active. G9a H3K9 monomethylation, AlphaScreen, 2 h. AID 504332; further: nearly all actives have a fitted effect of over 75% in size
Target sequence (Q96KQ7 913-1193 limits assumed): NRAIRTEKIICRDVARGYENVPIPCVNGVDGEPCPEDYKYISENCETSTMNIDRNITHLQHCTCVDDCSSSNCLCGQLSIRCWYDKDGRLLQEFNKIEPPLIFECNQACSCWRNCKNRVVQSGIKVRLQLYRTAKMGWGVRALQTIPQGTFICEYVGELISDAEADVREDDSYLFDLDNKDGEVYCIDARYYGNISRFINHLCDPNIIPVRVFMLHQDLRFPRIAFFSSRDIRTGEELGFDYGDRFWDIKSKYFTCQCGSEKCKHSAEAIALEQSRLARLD
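AlphaScreen read-out: biotin-H3K9 peptide (500 nM) methylation by 20 nM enzyme with 20 uM SAM, 2 h at room temperature after 15 min compound preincubation; anti-monomethyl H3K9 antibody plus donor/acceptor beads, 10 min dark.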
PLK1 PBD inh – blocks phosphopeptide binding to human PLK1 polo-box domain; P53350; Plk1 PBD binding of FITC phosphopeptide, fluorescence polarization; Potency, µM, hits mostly inhibitors; 360,000 tested, 2.8% active; further: series mostly up to about 57 µM; nearly all actives have a fitted effect of over 65% in size
JMJD2A Tudor – blocks the human JMJD2A Tudor domain; O75164; AlphaScreen JMJD2A-Tudor / H3K4me3 peptide binding; Potency, µM (series often up to 114 µM), most hits filed as inhibitors; 390,000 tested, 4.4% active; AID 504339; further: nearly all actives have a fitted effect of over 50% in size
BAZ2B inh – blocks human BAZ2B | AlphaScreen BAZ2B-H3K14Ac peptide displacement | AID 504333 | 360,000 tested, 4.4% active | Q9UIF8 | Potency, µM (highest dose often 114 µM), most hits filed as inhibitors; further: nearly all actives have a fitted effect of over 60% in size
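AlphaScreen displacement: compounds (up to 110uM) incubated 30 min at room temperature with a preformed 50 nM BAZ2B/50 nM biotinylated H3K14Ac peptide complex in PBS pH 7.4 with Tween-20. Donor and acceptor beads at 10 ug/mL final added, 20 min light-protected before reading.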
PI5P4Ka inh – blocks human PI5P4K alpha kinase activity. PI5P4Kalpha enzyme, ADP-Glo luminescence, 60 min; hits give low values. max response, %. 330,000 tested, 1.2% active. AID 652105; active means max response of -50% or lower; inconclusive means between -30% and -50%; inactive means -30% or higher; further: value at the top dose of about 77 µM
Target sequence (P48426 whole entry, looked up): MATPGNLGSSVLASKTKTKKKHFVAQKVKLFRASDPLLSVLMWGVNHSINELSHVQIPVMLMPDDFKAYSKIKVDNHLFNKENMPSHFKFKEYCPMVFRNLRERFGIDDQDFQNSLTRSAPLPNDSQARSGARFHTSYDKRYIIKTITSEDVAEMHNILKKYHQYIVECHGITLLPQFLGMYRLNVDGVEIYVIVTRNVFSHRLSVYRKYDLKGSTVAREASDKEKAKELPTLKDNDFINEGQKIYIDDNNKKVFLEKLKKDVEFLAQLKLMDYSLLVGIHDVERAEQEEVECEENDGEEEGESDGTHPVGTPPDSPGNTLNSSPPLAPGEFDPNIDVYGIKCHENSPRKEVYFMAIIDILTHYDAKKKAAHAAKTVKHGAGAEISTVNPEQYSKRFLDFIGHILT
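Quantitative HTS of the MLSMR library against PI5P4Kalpha with substrate. ATP added last at 5 microM final; room temperature, 60 minutes. Remaining ATP depleted, ADP converted and read as luminescence.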
Of the large screens only hits and unclear results are named; the others gave an inactive call; ! = not active in a repeat. Unless noted, the call rests on the fitted dose curve; in most records, active means well fitted curve in the direction sought with a large enough effect; inconclusive means small, poorly fitted or top-dose-only effect, or another doubt; inactive means no such curve, though single readings can be large; an effect the other way counts as inactive or inconclusive.

CCOC(=O)C1=C(CSc2nc3c(cc2C#N)CN(C)CC3)OC(N)=C(C#N)C1c1ccccc1 (configuration not stated)	G9a block 50µM, BAZ2B inh inconclusive, PI5P4Ka inh inconclusive
CCOc1cccc2sc(N(CCCN(C)C)C(=O)c3ccc(S(=O)(=O)N(CC)Cc4ccccc4)cc3)nc12	G9a block 39.8µM, JMJD2A Tudor 31.6µM, BAZ2B inh inconclusive
Clc1ccc(-n2cccc2CN2CCc3c([nH]c4ccccc34)C2c2ccccn2)nc1 (configuration not stated)	G9a block 18µM, JMJD2A Tudor 35µM, BAZ2B inh 25µM
COc1ccc(CNS(=O)(=O)CCNC(=O)c2ccccc2)cc1	none
O=C(NCc1ccco1)c1cccc(NC(=O)c2ccco2)c1	G9a block 56.2µM (no result: PI5P4Ka inh)
CCCC(=O)N1CCN(c2nc3c(OC)ccc(Cl)c3s2)CC1	PLK1 PBD inh 27µM
O=C(CCNS(=O)(=O)c1ccc2c(c1)CCN2C(=O)C1CC1)Nc1ccc(OC(F)(F)F)cc1	JMJD2A Tudor inconclusive (no result: PLK1 PBD inh, PI5P4Ka inh)
CCCCn1c(N)c(N(CC(C)C)C(=O)C2CCCN(C(=O)c3ccc(Cl)cc3)C2)c(=O)[nH]c1=O (configuration not stated)	G9a block inconclusive
COc1ncc2nc(C)c(=O)n(C[C@H]3CCCO3)c2n1	none (no result: HP1b binding inh, PLK1 PBD inh, JMJD2A Tudor, BAZ2B inh, PI5P4Ka inh)
CCOC(=O)c1c(CSc2ccc(C)cc2)n(C)c2cc(Br)c(O)c(CN(C)C)c12	HP1b binding inh inconclusive, G9a block 8.91µM, JMJD2A Tudor 31.6µM, BAZ2B inh 44.7µM
CC1=CC(C)(C)[N+](C)=CN1c1ccccc1	G9a block 6.31µM
Cc1ccc(N2NC(=O)/C(=C/c3ccc(-c4ccc(Cl)c(C(=O)O)c4)o3)C2=O)cc1	G9a block 44.7µM, PLK1 PBD inh inconclusive, JMJD2A Tudor inconclusive, BAZ2B inh inconclusive, PI5P4Ka inh inconclusive
Cc1cccc(C2c3[nH]c4ccccc4c3CCN2C(=O)c2nn(C)c(=O)c3ccccc23)n1 (configuration not stated)	HP1b binding inh inconclusive, PLK1 PBD inh inconclusive, JMJD2A Tudor inconclusive (no result: G9a block)
O=C1Nc2cc(C(=O)NCCCN3CCOCC3)ccc2S/C1=C/c1cccc(Cl)c1	BAZ2B inh inconclusive, PI5P4Ka inh -51
CCOC(=O)c1ncc2[nH]c3cccc(OC(C)C)c3c2c1C	none (no result: HP1b binding inh, PLK1 PBD inh, JMJD2A Tudor, BAZ2B inh, PI5P4Ka inh)
Cc1ccc(C)c(NC(=O)c2ccc3ccccc3n2)c1	none
Cc1ccc(N2C(=O)[C@@H]3[C@H](C2=O)C2CCCN2[C@@H]3C(=O)c2ccccc2)cc1 (some centres not stated)	JMJD2A Tudor 56.2µM, BAZ2B inh inconclusive
O=C(Cc1sc(Nc2ccccc2)nc1-c1ccccc1)NCc1ccccn1	G9a block 35µM, JMJD2A Tudor inconclusive
COc1ccn(C2CCCCO2)c(=O)n1 (configuration not stated)	none (no result: G9a block, BAZ2B inh)
COC(=O)c1cc(=O)nc(NN=C2CCCCC2)s1	none (no result: HP1b binding inh, G9a block, JMJD2A Tudor, BAZ2B inh)
COc1ccc(OC)c(S(=O)(=O)ON2C(=O)c3ccccc3C2=O)c1	HP1b binding inh inconclusive, G9a block 1.4µM, PLK1 PBD inh 12µM, JMJD2A Tudor 89µM
Cc1ccc(-n2nnnc2SCC(=O)NCC2(N3CCOCC3)CCCCC2)c(C)c1	none
Cc1cc(N2CCOCC2)nc2ccc(NC(=S)N3CCCCC3C)cc12 (configuration not stated)	G9a block 45µM, JMJD2A Tudor inconclusive (no result: BAZ2B inh)
CC(C)C[C@@H]1COc2cccc(N3CCSCC3)c2S(=O)(=O)N1	none (no result: HP1b binding inh, G9a block, JMJD2A Tudor, BAZ2B inh)
Cc1nc(C2COc3ccccc3O2)sc1C(=O)O (configuration not stated)	none
Cc1ccc(-c2c[n+](CC(=O)c3ccc(Br)cc3)c3n2CCCCC3)cc1	G9a block 45µM, BAZ2B inh inconclusive
O=C(NCCc1ccc(Cl)cc1)c1cnc2n(c1=O)CCS2	G9a block 45µM
Cc1nn(CC(=O)OC(C)C(=O)Nc2ccccc2[N+](=O)[O-])c(C)c1[N+](=O)[O-] (configuration not stated)	G9a block 79µM
O=C(Nc1ccc(Cl)cc1)C1CCCN(C2=NS(=O)(=O)c3ccccc32)C1 (configuration not stated)	none
CCCCC1OC2(C)OC(=N)C1(C#N)C(C#N)(C#N)C2c1ccccc1 (configuration not stated)	G9a block 44.7µM
O=C(CSCc1ccccc1Cl)Nc1ccc(C(=O)O)cc1	none
C=CCn1c(SCC(=O)N2CC(=O)Nc3ccccc32)nc2scc(-c3ccccc3)c2c1=O	PLK1 PBD inh 12µM
CCc1nc2ccc(C(=O)NCCCn3ccnc3)cn2c1N(C)C(=O)C1CCCCC1	none (no result: HP1b binding inh, G9a block, JMJD2A Tudor, BAZ2B inh)
Cc1ccc(S(=O)(=O)Nc2ccccc2-c2ccccc2)cc1	none (no result: PI5P4Ka inh)
COCCNC(=O)C(c1ccc(Cl)cc1)N(CCOC)C(=O)CCC(=O)Nc1ccccn1 (configuration not stated)	none
CCCCOCCCNC(=O)C[C@@H]1C[C@@]2(C(=O)OC)CCCCC=C2N(Cc2ccco2)C1=O	none (no result: HP1b binding inh, G9a block, JMJD2A Tudor, BAZ2B inh)
COc1ccccc1NS(=O)(=O)c1cc(NC(=O)c2cccnc2)ccc1N1CCCCC1	JMJD2A Tudor inconclusive (no result: G9a block, BAZ2B inh)
C#CCOCCOCCOCCNc1nc(N2CCN(C(=O)C([C@@H](C)O)n3cc([C@@H](N)CCCCN)nn3)CC2)nc(N2CCN(C(=O)[C@H](CC(N)=O)n3cc([C@@H](N)C(C)C)nn3)CC2)n1 (some centres not stated)	JMJD2A Tudor inconclusive (no result: G9a block, BAZ2B inh)
CCOC(=O)Cn1c(=O)n(C2CCCCC2)c2nc(-c3ccc(Cl)cc3)nc(C(N)=O)c21	none (no result: PLK1 PBD inh, PI5P4Ka inh)
Cc1cc(-n2c(C)cc(C(=O)CSc3[nH]c(=O)cc(C(F)(F)F)c3C#N)c2C)no1	none
CCOC(=O)c1c(-c2ccc(C)o2)csc1NC(=O)CSc1nncs1	HP1b binding inh inconclusive, G9a block 10µM, PLK1 PBD inh inconclusive, JMJD2A Tudor 56µM (no result: PI5P4Ka inh)
CCC1(c2ccc(F)cc2)NC(=O)N(CC(=O)Nc2ccccc2C)C1=O (configuration not stated)	PLK1 PBD inh inconclusive, JMJD2A Tudor 70.8µM
CCOc1ccccc1NC(=O)CCNS(=O)(=O)c1ccc(NC(C)=O)cc1	none
CC1CCCCN1S(=O)(=O)c1ccc(C(=O)N(CCCN(C)C)c2nc3ccc(Br)cc3s2)cc1 (configuration not stated)	JMJD2A Tudor 44.7µM, BAZ2B inh inconclusive (no result: G9a block)
CCOC(=O)N1CCN(S(=O)(=O)c2ccc(C(=O)N(CCN(CC)CC)c3nc4ccc(C)cc4s3)cc2)CC1	G9a block 50.1µM, JMJD2A Tudor inconclusive, BAZ2B inh inconclusive
Clc1ccc(Cn2cnc3ccccc32)cc1	none
Cc1ccc(SCC(=O)c2cc(C)c(O)c(C)c2)cc1	none
COc1ccc(CCCc2n[nH]c(=S)o2)cc1C	G9a block 8.9µM
O=C(Oc1ccccc1C(=O)N1CCOCC1)c1ccccc1	G9a block inconclusive (no result: PI5P4Ka inh)
Cc1ccc(OC(=O)CCNC(=O)c2ccccc2Cl)c(Br)c1	none
CSc1nc(-c2ccco2)nn1C(=O)c1ccco1	G9a block 40µM, PLK1 PBD inh inconclusive
COc1ccccc1N(CC(=O)NC1CCCC1)S(=O)(=O)c1cccc(C(F)(F)F)c1	none
COc1ccc(NC(=S)NC(=O)/C=C/c2ccco2)cc1	G9a block 22µM, BAZ2B inh inconclusive
